Experimental data: the supplement of paper PMC7765376
Where a name gives a salt, the structure may show the parent alone. Whole data set: some 1,500 compounds, median “Excess HSA synergy score (sum over dose matrix of excess over highest single agent)” near 43, cut for the lowest 2% near -900. Only a selection was taken, and the lowest values are over-represented in it overall.

Test system: PEO-1
Experiment: Excess HSA synergy score (sum over dose matrix of excess over highest single agent) (score (summed % response)); higher = less synergy / more antagonism (negative = synergy)
Conditions: 72 h, read-out: viability/apoptosis luminescence (CellTiter-Glo or Caspase3-Glo / not stated per table)
[1] = matrix design: 6x6, 5-fold dilutions (primary screen)
[2] = matrix design: 10x10, 9-step dilutions (confirmatory)

| SMILES | Excess HSA synergy score [1] | Excess HSA synergy score [2] |
| --- | --- | --- |
| CC(C)NC1CCn2c(=O)[nH]c3cccc(c32)C1O (stereo not drawn) [Zilpaterol] + CC[C@H](NC(=O)[C@H](C)NC)C(=O)N1C[C@@H](O)C[C@H]1Cc1c(-c2[nH]c3cc(F)ccc3c2C[C@@H]2C[C@H](O)CN2C(=O)[C@H](CC)NC(=O)[C@H](C)NC)[nH]c2cc(F)ccc12 [Birinapant] | 413 | – |
| C/C=C(/C)C(=O)O[C@H]1C(C)=C2[C@H]([C@@H]1OC(=O)CCCCCCC)[C@@](C)(OC(C)=O)C[C@H](OC(=O)CCC)[C@@]1(O)[C@H]2OC(=O)[C@@]1(C)O [Thapsigargin] + CC[C@H](NC(=O)[C@H](C)NC)C(=O)N1C[C@@H](O)C[C@H]1Cc1c(-c2[nH]c3cc(F)ccc3c2C[C@@H]2C[C@H](O)CN2C(=O)[C@H](CC)NC(=O)[C@H](C)NC)[nH]c2cc(F)ccc12 [Birinapant] | -265 | -912 |
| Cc1n[nH]c2ccc(-c3cncc(OC[C@@H](N)Cc4c[nH]c5ccccc45)c3)cc12 + CC[C@H](NC(=O)[C@H](C)NC)C(=O)N1C[C@@H](O)C[C@H]1Cc1c(-c2[nH]c3cc(F)ccc3c2C[C@@H]2C[C@H](O)CN2C(=O)[C@H](CC)NC(=O)[C@H](C)NC)[nH]c2cc(F)ccc12 [Birinapant] | -218 | – |
| CC(C)CC(N(C)C)C1(c2ccc(Cl)cc2)CCC1 (stereo not drawn) [Sibutramine hydrochloride] + CC[C@H](NC(=O)[C@H](C)NC)C(=O)N1C[C@@H](O)C[C@H]1Cc1c(-c2[nH]c3cc(F)ccc3c2C[C@@H]2C[C@H](O)CN2C(=O)[C@H](CC)NC(=O)[C@H](C)NC)[nH]c2cc(F)ccc12 [Birinapant] | 96.7 | – |
| C[C@@]12OC(=O)[C@]1([C@@H](O)[C@@H]1C=CCCC1)NC(=O)[C@@H]2CCCl [Marizomib] + CC[C@H](NC(=O)[C@H](C)NC)C(=O)N1C[C@@H](O)C[C@H]1Cc1c(-c2[nH]c3cc(F)ccc3c2C[C@@H]2C[C@H](O)CN2C(=O)[C@H](CC)NC(=O)[C@H](C)NC)[nH]c2cc(F)ccc12 [Birinapant] | -95.7 | – |
| CO/C1=C\C(C)=C\[C@@H](C)[C@@H](O)[C@@H](C)C/C(C)=C/C=C/[C@H](OC)[C@@H]([C@@H](C)[C@@H](O)[C@H](C)[C@@]2(O)C[C@@H](O)[C@H](C)[C@@H](C(C)C)O2)OC1=O [Bafilomycin A1] + CC[C@H](NC(=O)[C@H](C)NC)C(=O)N1C[C@@H](O)C[C@H]1Cc1c(-c2[nH]c3cc(F)ccc3c2C[C@@H]2C[C@H](O)CN2C(=O)[C@H](CC)NC(=O)[C@H](C)NC)[nH]c2cc(F)ccc12 [Birinapant] | – | -1470 |
| CC(C)[C@]12O[C@H]1[C@@H]1O[C@]13[C@]1(O[C@H]1C[C@H]1C4=C(CC[C@@]13C)C(=O)OC4)[C@@H]2O [Triptolide] + CC[C@H](NC(=O)[C@H](C)NC)C(=O)N1C[C@@H](O)C[C@H]1Cc1c(-c2[nH]c3cc(F)ccc3c2C[C@@H]2C[C@H](O)CN2C(=O)[C@H](CC)NC(=O)[C@H](C)NC)[nH]c2cc(F)ccc12 [Birinapant] | -151 | -1170 |
| CO[C@H]1CC[C@@H](O[C@H]2C[C@H]([C@]3(C)CC[C@]4(C[C@H](O)[C@@H](C)[C@@H]([C@@H](C)/C=C(\C)C(=O)[C@H](C)C[C@H](C)C(=O)O)O4)O3)O[C@]3(O[C@@H]([C@H]4O[C@@](O)(CO)[C@H](C)C[C@@H]4C)C[C@@H]3C)[C@@H]2C)O[C@@H]1C [Nanchangmycin] + CC[C@H](NC(=O)[C@H](C)NC)C(=O)N1C[C@@H](O)C[C@H]1Cc1c(-c2[nH]c3cc(F)ccc3c2C[C@@H]2C[C@H](O)CN2C(=O)[C@H](CC)NC(=O)[C@H](C)NC)[nH]c2cc(F)ccc12 [Birinapant] | -308 | -1080 |
| CC[C@@]1([C@@H]2O[C@@H]([C@H]3O[C@@](O)(CO)[C@H](C)C[C@@H]3C)C[C@@H]2C)CC[C@H]([C@]2(C)CC[C@]3(C[C@H](O)[C@@H](C)[C@@H]([C@@H](C)[C@@H](OC)[C@H](C)C(=O)O)O3)O2)O1 [Monensin sodium salt] + CC[C@H](NC(=O)[C@H](C)NC)C(=O)N1C[C@@H](O)C[C@H]1Cc1c(-c2[nH]c3cc(F)ccc3c2C[C@@H]2C[C@H](O)CN2C(=O)[C@H](CC)NC(=O)[C@H](C)NC)[nH]c2cc(F)ccc12 [Birinapant] | -104 | – |
| CC1C=CC=CCCC=CC=CC=CC=CC(OC2OC(C)C(O)C(N)C2O)CC2OC(O)(CC(O)C(O)CCC(O)CC(O)CC(O)CC(=O)OC(C)C(C)C1O)CC(O)C2C(=O)O (stereo not drawn) [Nystatin] + CC[C@H](NC(=O)[C@H](C)NC)C(=O)N1C[C@@H](O)C[C@H]1Cc1c(-c2[nH]c3cc(F)ccc3c2C[C@@H]2C[C@H](O)CN2C(=O)[C@H](CC)NC(=O)[C@H](C)NC)[nH]c2cc(F)ccc12 [Birinapant] | 90.8 | – |
| CC1=C2C[C@H]3[C@@H](CC=C4C[C@@H](O)CC[C@@]43C)[C@@H]2CC[C@]12O[C@@H]1C[C@H](C)CN[C@H]1[C@H]2C [Cyclopamine] + CC[C@H](NC(=O)[C@H](C)NC)C(=O)N1C[C@@H](O)C[C@H]1Cc1c(-c2[nH]c3cc(F)ccc3c2C[C@@H]2C[C@H](O)CN2C(=O)[C@H](CC)NC(=O)[C@H](C)NC)[nH]c2cc(F)ccc12 [Birinapant] | 82.1 | – |
| C[C@]12O[C@H](C[C@]1(O)CO)n1c3ccccc3c3c4c(c5c6ccccc6n2c5c31)CNC4=O [Lestaurtinib] + CC[C@H](NC(=O)[C@H](C)NC)C(=O)N1C[C@@H](O)C[C@H]1Cc1c(-c2[nH]c3cc(F)ccc3c2C[C@@H]2C[C@H](O)CN2C(=O)[C@H](CC)NC(=O)[C@H](C)NC)[nH]c2cc(F)ccc12 [Birinapant] | -142 | – |
| CCOC(=O)Nc1ccc(NCc2ccc(F)cc2)cc1N [Retigabine] + CC[C@H](NC(=O)[C@H](C)NC)C(=O)N1C[C@@H](O)C[C@H]1Cc1c(-c2[nH]c3cc(F)ccc3c2C[C@@H]2C[C@H](O)CN2C(=O)[C@H](CC)NC(=O)[C@H](C)NC)[nH]c2cc(F)ccc12 [Birinapant] | 64.5 | – |
| CC1(N2CCC(n3c([C@@H]4CCCNC4)nc4ccccc43)CC2)CCCCCCC1 + CC[C@H](NC(=O)[C@H](C)NC)C(=O)N1C[C@@H](O)C[C@H]1Cc1c(-c2[nH]c3cc(F)ccc3c2C[C@@H]2C[C@H](O)CN2C(=O)[C@H](CC)NC(=O)[C@H](C)NC)[nH]c2cc(F)ccc12 [Birinapant] | 152 | – |
| CC(C)c1cccc(C(C)C)c1O [Propofol] + CC[C@H](NC(=O)[C@H](C)NC)C(=O)N1C[C@@H](O)C[C@H]1Cc1c(-c2[nH]c3cc(F)ccc3c2C[C@@H]2C[C@H](O)CN2C(=O)[C@H](CC)NC(=O)[C@H](C)NC)[nH]c2cc(F)ccc12 [Birinapant] | 6.44 | – |
| CC[C@@H]1[C@@H](C)O[C@@](O)([C@@H](C)[C@H](O)[C@H](C)[C@H]2OC(=O)/C=C/C=C/[C@H](C)[C@@H]([C@@H](C)[C@@H](O)[C@H](C)[C@@]3(O)C[C@@H](O[C@H]4C[C@H](O)[C@H](O)[C@H](C)O4)[C@H](CC)[C@@H](C)O3)OC(=O)/C=C/C=C/[C@@H]2C)C[C@H]1O[C@H]1C[C@H](O)[C@H](O)[C@H](C)O1 [Azalomycin-B] + CC[C@H](NC(=O)[C@H](C)NC)C(=O)N1C[C@@H](O)C[C@H]1Cc1c(-c2[nH]c3cc(F)ccc3c2C[C@@H]2C[C@H](O)CN2C(=O)[C@H](CC)NC(=O)[C@H](C)NC)[nH]c2cc(F)ccc12 [Birinapant] | -24.5 | – |
| O=C(O)C(=O)CBr [3-Bromopyruvate] + CC[C@H](NC(=O)[C@H](C)NC)C(=O)N1C[C@@H](O)C[C@H]1Cc1c(-c2[nH]c3cc(F)ccc3c2C[C@@H]2C[C@H](O)CN2C(=O)[C@H](CC)NC(=O)[C@H](C)NC)[nH]c2cc(F)ccc12 [Birinapant] | 97.1 | – |
| CCNC(=O)C[C@@H]1N=C(c2ccc(Cl)cc2)c2cc(OC)ccc2-n2c(C)nnc21 + CC[C@H](NC(=O)[C@H](C)NC)C(=O)N1C[C@@H](O)C[C@H]1Cc1c(-c2[nH]c3cc(F)ccc3c2C[C@@H]2C[C@H](O)CN2C(=O)[C@H](CC)NC(=O)[C@H](C)NC)[nH]c2cc(F)ccc12 [Birinapant] | -120 | – |
| O=C(N[C@H]1CN2CCC1CC2)c1ccc(Cl)cc1 + CC[C@H](NC(=O)[C@H](C)NC)C(=O)N1C[C@@H](O)C[C@H]1Cc1c(-c2[nH]c3cc(F)ccc3c2C[C@@H]2C[C@H](O)CN2C(=O)[C@H](CC)NC(=O)[C@H](C)NC)[nH]c2cc(F)ccc12 [Birinapant] | 162 | – |
| N=c1c2c(-c3ccccc3)c(-c3ccccc3)n(Cc3ccccc3)c2ncn1[C@H]1CC[C@H](O)CC1 + CC[C@H](NC(=O)[C@H](C)NC)C(=O)N1C[C@@H](O)C[C@H]1Cc1c(-c2[nH]c3cc(F)ccc3c2C[C@@H]2C[C@H](O)CN2C(=O)[C@H](CC)NC(=O)[C@H](C)NC)[nH]c2cc(F)ccc12 [Birinapant] | -361 | – |
